From PubChem BioAssay AID1159580 (chemical genetic matrix, 2015)
Out of some 5,500 compounds screened, about 2,000 (36%) were called active. Not shown: some 18% with an inconclusive outcome. Cut-off read from the data, not from the text of the source: active = normalized growth mostly below about 0.91 (no sharp cut-off); inconclusive = no clear call, values can overlap the other calls; inactive = mostly above about 0.92. The list shows a part of the results.

Experiment: chemical genetic growth profiling, strain panel (AID 1159580);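 note: tested at 20 µM; growth read once vehicle control cultures reached saturation at 30 °C; 1 = growth at the plate median or of vehicle wells; lower values mean less growth of the strain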
Settings: growth OD
[1] = S. cerevisiae deletion strains, locus YAL013W, strain DEP1, stronger effect = lower value
[2] = S. cerevisiae deletion strains, locus YDR150W, strain NUM1, stronger effect = lower value
[3] = S. cerevisiae deletion strains, locus YJR075W, strain HOC1, stronger effect = lower value
[4] = S. cerevisiae deletion strains, locus YMR263W, strain SAP30, stronger effect = lower value
[5] = S. cerevisiae deletion strains, locus YNL153C, strain GIM3, stronger effect = lower value
[6] = S. cerevisiae deletion strains, locus YNL322C, strain KRE1, stronger effect = lower value
[7] = S. cerevisiae deletion strains, locus YPL055C, strain LGE1, stronger effect = lower value
[8] = S. cerevisiae deletion strains, locus YBR229C, strain ROT2, stronger effect = lower value
[9] = S. cerevisiae deletion strains, locus YDL101C, strain DUN1, stronger effect = lower value
[10] = S. cerevisiae deletion strains, locus YEL061C, strain CIN8, stronger effect = lower value
[11] = S. cerevisiae deletion strains, locus YHR030C, strain SLT2, stronger effect = lower value
[12] = S. cerevisiae deletion strains, locus YJR043C, strain POL32, stronger effect = lower value
[13] = S. cerevisiae deletion strains, locus YLR039C, strain RIC1, stronger effect = lower value
[14] = S. cerevisiae deletion strains, locus YLR262C, strain YPT6, stronger effect = lower value

Measured: normalized growth

NC(=O)CCC(N)C(=O)O (stereo not given)
inactive: [1] 1.02 | S. cerevisiae deletion strains, locus YAL040C, strain CLN3, stronger effect = lower value 0.998 | S. cerevisiae deletion strains, locus YCL061C, strain MRC1 (second series), stronger effect = lower value 1 | [2] 0.999 | S. cerevisiae deletion strains, locus YDR363W, strain ESC2, stronger effect = lower value 1.01 | S. cerevisiae deletion strains, locus YER002W, strain NOP16, stronger effect = lower value 1.02 | S. cerevisiae deletion strains, locus YGR229C, strain SMI1, stronger effect = lower value 1.04 | [3] 1.01 | [4] 0.997 | S. cerevisiae deletion strains, locus YNL128W, strain TEP1, stronger effect = lower value 0.987 | [5] 0.99 | S. cerevisiae deletion strains, locus YNL175C, strain NOP13, stronger effect = lower value 0.996 | S. cerevisiae deletion strains, locus YNL197C, strain WHI3, stronger effect = lower value 0.997 | S. cerevisiae deletion strains, locus YNL224C, strain SQS1, stronger effect = lower value 0.993 | [6] 1.01 | S. cerevisiae deletion strains, locus YOR083W, strain WHI5 (second series), stronger effect = lower value 1.01 | [7] 1.03

BrC12CC3CC(CC(C3)C1)C2
inactive: [1] 1 | [8] 1.02 | [9] 1.01 | [2] 0.961 | [10] 1.01 | S. cerevisiae deletion strains, locus YGR078C, strain PAC10, stronger effect = lower value 0.997 | [11] 1.05 | S. cerevisiae deletion strains, locus YHR087W, strain rtc3, stronger effect = lower value 0.971 | [12] 1.02 | [3] 1.03 | S. cerevisiae deletion strains, locus YKL190W, strain CNB1, stronger effect = lower value 1 | [13] 1.02 | S. cerevisiae deletion strains, locus YLR058C, strain SHM2 (second series), stronger effect = lower value 1.02 | S. cerevisiae deletion strains, locus YLR085C, strain ARP6, stronger effect = lower value 1.01 | [14] 1.02 | S. cerevisiae deletion strains, locus YML094W, strain GIM5, stronger effect = lower value 0.997 | S. cerevisiae deletion strains, locus YMR219W, strain ESC1, stronger effect = lower value 1 | [4] 0.975 | [5] 1.02 | S. cerevisiae deletion strains, locus YNL298W, strain CLA4 (second series), stronger effect = lower value 0.996 | [6] 1.01 | S. cerevisiae deletion strains, locus YNR030W, strain Alg12, stronger effect = lower value 0.999 | S. cerevisiae deletion strains, locus YOL006C, strain TOP1, stronger effect = lower value 1.01 | [7] 1.03 | S. cerevisiae deletion strains, locus YPL241C, strain CIN2, stronger effect = lower value 1 | S. cerevisiae deletion strains, locus YPR135W, strain CTF4, stronger effect = lower value 0.99

CC1CC2C(C(O)CC3(C)C2CCC3(O)C(=O)COC(=O)CCC(=O)O)C2(C)C=CC(=O)C=C12 (stereo not given)
inactive: S. cerevisiae deletion strains, locus YBR021W, strain FUR4, stronger effect = lower value 1.08 | [8] 1 | S. cerevisiae deletion strains, locus YCL029C, strain bik1, stronger effect = lower value 0.97 | S. cerevisiae deletion strains, locus YDL035C, strain GPR1, stronger effect = lower value 1.01 | S. cerevisiae deletion strains, locus YDL074C, strain BRE1, stronger effect = lower value 1.01 | [9] 1.01 | S. cerevisiae deletion strains, locus YDL185W, strain tfp1, stronger effect = lower value 0.959 | S. cerevisiae deletion strains, locus YDL192W, strain arf1, stronger effect = lower value 0.982 | S. cerevisiae deletion strains, locus YDR101C, strain arx1, stronger effect = lower value 0.993 | [2] 1 | S. cerevisiae deletion strains, locus YDR162C, strain NBP2, stronger effect = lower value 1.02 | S. cerevisiae deletion strains, locus YDR318W, strain mcm21, stronger effect = lower value 0.989 | S. cerevisiae deletion strains, locus YDR388W, stronger effect = lower value 0.997 | S. cerevisiae deletion strains, locus YDR502C, strain sam2, stronger effect = lower value 0.982 | [10] 1.01 | S. cerevisiae deletion strains, locus YER110C, stronger effect = lower value 0.977 | S. cerevisiae deletion strains, locus YER155C, strain BEM2, stronger effect = lower value 1.01 | S. cerevisiae deletion strains, locus YER167W, strain BCK2, stronger effect = lower value 1.01 | S. cerevisiae deletion strains, locus YGL078C, strain dbp3, stronger effect = lower value 0.984 | S. cerevisiae deletion strains, locus YGL086W, strain mad1, stronger effect = lower value 1 | S. cerevisiae deletion strains, locus YGL248W, strain PDE1, stronger effect = lower value 1.01 | S. cerevisiae deletion strains, locus YGR135W, strain pre9, stronger effect = lower value 0.982 | S. cerevisiae deletion strains, locus YGR252W, strain gcn5, stronger effect = lower value 0.992 | [11] 0.987 | S. cerevisiae deletion strains, locus YHR079C, strain IRE1 (second series), stronger effect = lower value 0.979 | S. cerevisiae deletion strains, locus YHR094C, strain hxt1, stronger effect = lower value 0.994 | S. cerevisiae deletion strains, locus YHR129C, strain ARP1, stronger effect = lower value 0.999 | S. cerevisiae deletion strains, locus YHR200W, strain rpn10, stronger effect = lower value 0.987 | S. cerevisiae deletion strains, locus YIL066C, strain RNR3, stronger effect = lower value 1.03 | S. cerevisiae deletion strains, locus YIL073C, strain SPO22, stronger effect = lower value 0.973 | S. cerevisiae deletion strains, locus YIL125W, strain kgd1, stronger effect = lower value 0.983 | S. cerevisiae deletion strains, locus YIR030C, strain dcg1, stronger effect = lower value 0.978 | S. cerevisiae deletion strains, locus YJL095W, strain BCK1, stronger effect = lower value 1.05 | S. cerevisiae deletion strains, locus YJL134W, strain LCB3, stronger effect = lower value 0.999 | S. cerevisiae deletion strains, locus YJL168C, strain set2, stronger effect = lower value 0.979 | S. cerevisiae deletion strains, locus YJL187C, strain SWE1 (second series), stronger effect = lower value 1.02 | [12] 1.04 | [3] 1 | S. cerevisiae deletion strains, locus YKL009W, strain mrt4, stronger effect = lower value 0.97 | S. cerevisiae deletion strains, locus YKL068W, stronger effect = lower value 0.968 | S. cerevisiae deletion strains, locus YKL085W, strain MDH1 (second series), stronger effect = lower value 0.994 | S. cerevisiae deletion strains, locus YKL085W, strain MDH1, stronger effect = lower value 0.994 | S. cerevisiae deletion strains, locus YKR001C, strain vps1, stronger effect = lower value 0.984 | [13] 1.03 | S. cerevisiae deletion strains, locus YLR058C, strain SHM2, stronger effect = lower value 0.999 | S. cerevisiae deletion strains, locus YLR102C, strain apc9, stronger effect = lower value 0.991 | [14] 0.98 | S. cerevisiae deletion strains, locus YLR268W, strain sec22, stronger effect = lower value 0.99 | S. cerevisiae deletion strains, locus YLR330W, strain CHS5, stronger effect = lower value 0.987 | S. cerevisiae deletion strains, locus YLR342W, strain FKS1 (second series), stronger effect = lower value 1.04 | S. cerevisiae deletion strains, locus YLR371W, strain rom2, stronger effect = lower value 0.979 | S. cerevisiae deletion strains, locus YLR418C, strain cdc73, stronger effect = lower value 1.02 | S. cerevisiae deletion strains, locus YML016C, strain PPZ1, stronger effect = lower value 1.01 | S. cerevisiae deletion strains, locus YML032C, strain rad52, stronger effect = lower value 1 | S. cerevisiae deletion strains, locus YML124C, strain tub3, stronger effect = lower value 0.987 | S. cerevisiae deletion strains, locus YMR078C, strain ctf18, stronger effect = lower value 0.979 | S. cerevisiae deletion strains, locus YMR223W, strain ubp8, stronger effect = lower value 0.981 | [4] 1.02 | S. cerevisiae deletion strains, locus YMR307W, strain GAS1, stronger effect = lower value 1.13 | S. cerevisiae deletion strains, locus YNL067W, strain RPL9B, stronger effect = lower value 1.03 | [5] 1.03 | S. cerevisiae deletion strains, locus YNL233W, strain BNI4, stronger effect = lower value 1.04 | S. cerevisiae deletion strains, locus YNL250W, strain rad50, stronger effect = lower value 0.966 | S. cerevisiae deletion strains, locus YNL271C, strain bni1, stronger effect = lower value 0.999 | S. cerevisiae deletion strains, locus YNL298W, strain CLA4, stronger effect = lower value 0.993 | S. cerevisiae deletion strains, locus YNL307C, strain MCK1, stronger effect = lower value 0.987 | [6] 1.01 | S. cerevisiae deletion strains, locus YNR052C, strain pop2, stronger effect = lower value 0.982 | S. cerevisiae deletion strains, locus YOL012C, strain htz1 0.933 | S. cerevisiae deletion strains, locus YOL147C, strain pex11, stronger effect = lower value 0.993 | S. cerevisiae deletion strains, locus YOR061W, strain CKA2, stronger effect = lower value 1 | S. cerevisiae deletion strains, locus YOR069W, strain VPS5, stronger effect = lower value 1 | S. cerevisiae deletion strains, locus YOR136W, strain idh2, stronger effect = lower value 0.99 | S. cerevisiae deletion strains, locus YOR144C, strain elg1, stronger effect = lower value 1 | S. cerevisiae deletion strains, locus YOR184W, strain ser1, stronger effect = lower value 1.01 | S. cerevisiae deletion strains, locus YOR316C, strain cot1, stronger effect = lower value 1 | S. cerevisiae deletion strains, locus YPR119W, strain clb2, stronger effect = lower value 0.986 | S. cerevisiae deletion strains, locus YPR141C, strain kar3, stronger effect = lower value 0.972 | S. cerevisiae deletion strains, locus YPR163C, strain tif3, stronger effect = lower value 0.985 | S. cerevisiae deletion strains, locus YPR167C, strain met16, stronger effect = lower value 0.969 | S. cerevisiae deletion strains, strain wtn01, stronger effect = lower value 0.995 | S. cerevisiae strains, strain wild type, stronger effect = lower value 1.01
